The campaign covered roughly 310,000 compounds. About 14,000 (4.5%) showed an effect of 50% or more. The effect is printed as a negative number. For the sample, strong results were picked, then their nearest neighbours and some compounds at random.
biological target: human ether-à-go-go-related gene (hERG) potassium channel (human, UniProt Q12809); experiment: primary screen, population patch clamp on CHO cells stably expressing hERG; higher = less effect of the substance
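Also: peak tail current of the secondary pulse compared with the same well before compound.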

human ether-à-go-go-related gene (hERG) potassium channel, sequence (Q12809 whole entry, looked up): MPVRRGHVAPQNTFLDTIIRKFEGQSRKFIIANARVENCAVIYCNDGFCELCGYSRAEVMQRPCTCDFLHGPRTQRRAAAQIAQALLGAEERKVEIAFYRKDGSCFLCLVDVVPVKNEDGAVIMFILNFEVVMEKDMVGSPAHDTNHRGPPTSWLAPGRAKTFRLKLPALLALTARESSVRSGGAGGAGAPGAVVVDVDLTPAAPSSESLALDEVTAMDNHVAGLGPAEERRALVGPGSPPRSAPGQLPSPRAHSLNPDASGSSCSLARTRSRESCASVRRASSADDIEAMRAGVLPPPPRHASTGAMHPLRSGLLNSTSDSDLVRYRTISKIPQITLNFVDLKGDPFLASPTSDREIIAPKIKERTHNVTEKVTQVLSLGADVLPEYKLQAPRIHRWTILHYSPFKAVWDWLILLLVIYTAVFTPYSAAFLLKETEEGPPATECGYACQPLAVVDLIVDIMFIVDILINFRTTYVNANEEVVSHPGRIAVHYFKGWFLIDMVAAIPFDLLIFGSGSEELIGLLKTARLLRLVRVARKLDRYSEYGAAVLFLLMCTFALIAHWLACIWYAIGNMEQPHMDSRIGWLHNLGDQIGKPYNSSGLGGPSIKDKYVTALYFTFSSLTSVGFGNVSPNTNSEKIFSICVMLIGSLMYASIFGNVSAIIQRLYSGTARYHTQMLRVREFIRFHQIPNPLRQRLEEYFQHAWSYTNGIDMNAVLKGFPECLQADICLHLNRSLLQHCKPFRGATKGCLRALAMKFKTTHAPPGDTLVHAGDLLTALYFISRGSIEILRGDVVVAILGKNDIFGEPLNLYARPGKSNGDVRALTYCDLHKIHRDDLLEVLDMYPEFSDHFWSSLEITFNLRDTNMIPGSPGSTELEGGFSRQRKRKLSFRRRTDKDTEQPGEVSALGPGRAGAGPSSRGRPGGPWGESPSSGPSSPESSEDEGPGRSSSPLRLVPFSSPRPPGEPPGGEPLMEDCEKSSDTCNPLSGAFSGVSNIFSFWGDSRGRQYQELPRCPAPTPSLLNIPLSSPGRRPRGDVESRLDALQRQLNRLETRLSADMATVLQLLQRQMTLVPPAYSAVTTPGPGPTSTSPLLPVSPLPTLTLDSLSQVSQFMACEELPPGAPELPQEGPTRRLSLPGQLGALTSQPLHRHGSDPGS

Compound | hERG current change (%, negative = inhibition) at 10uM
O=C(COC(=O)c1ccc(F)c(S(=O)(=O)N2CCOCC2)c1)c1ccc(Cl)cc1 | -31.1%
Cc1nn(-c2ccccc2)c(Cl)c1C1C(C#N)=C(N)Oc2c1c(=O)oc1ccccc21 (stereo not shown) | 6.87%
COC(=O)c1nnn(-c2nonc2N)c1CSCCO | 14.6%
OC(CN1CCc2ccccc2C1)c1ccccc1 (stereo not shown) | -9.09%
Cc1ccc(S(=O)(=O)N2CCCC2)cc1C(=O)N1CCN(Cc2ccccc2)CC1 | -8.29%
Cc1ccc2oc(=O)c3cnn(CC(=O)NCCc4ccsc4)c3c2c1 | -12.2%
COc1ccccc1C(CCNCc1ccc(N(C)C)cc1)c1ccc(OC(C)C)cc1 (stereo not shown) | -73.8%
O=C(NCC(=O)N(CCN1CCOCC1)C(C(=O)NC1CCCC1)c1cccs1)c1ccco1 (stereo not shown) | -0.929%
Nc1ccc(C(=O)N2CCCC2)cc1CS(=O)(=O)c1ccc(Cl)cc1 | -4.18%
COc1cc(/C=N/NC(=O)c2cc3ccccc3cc2O)ccc1OCCN1CCCCC1 | -65.9%
Cc1ccc(-c2ccc(=O)n(CCC(=O)NCc3ccccn3)n2)cc1 | -61%
Cc1ccc(C(=O)NC(C)c2ccccc2)cc1Br (stereo not shown) | -11.8%
CC1CN(C(=S)Nc2ccc(SC(F)F)cc2)CC(C)O1 (stereo not shown) | -27.6%
CC(=O)n1cc([C@H]2C=C(C(=O)N3CCN(Cc4ccc5c(c4)OCO5)CC3)O[C@@H](OCc3ccc(CO)cc3)C2)c2ccccc21 | 3.43%
CC(CN1CCCCC1)OC(=O)c1ccc(Cl)cc1.Cl (stereo not shown) | -36.4%
CCOC(=O)N1CCC(n2c(SCC(=O)NCCc3ccc(S(N)(=O)=O)cc3)nc3ccccc3c2=O)CC1 | 21%
COc1cc2c(cc1OC)CN(CC(=O)Nc1ccc(F)cc1)CC2 | -7.62%
CCc1ccccc1NC(=O)COc1ccc2c(=O)c(Oc3cc(C)ccc3C)coc2c1 | 10.5%
Br.CCn1c2c(c(=N)c3c1CCC3)CCC2 | 0.642%
Cc1ccc(C(=O)N/C(=C/c2ccc(-c3ccc(Br)cc3)o2)C(=O)NC2CCS(=O)(=O)C2)cc1 (stereo not shown) | -6.35%
O=C(/C=C\c1ccc2c(c1)OCO2)CC1(O)C(=O)Nc2ccccc21 (stereo not shown) | -0.111%
O=C(c1ccccn1)N1N=C2/C(=C/c3ccc(F)cc3)CCCC2C1c1ccc(F)cc1 (stereo not shown) | -54.3%
CCCCN(CCCC)CCCNC(=O)CN1C(=O)COc2ccc(S(=O)(=O)N3CCC(C)CC3)cc21 | -74.8%

Compound | hERG current change (%, negative = inhibition) at 10uM
Cc1c(C(=O)N2CCN(C(=O)c3ccccc3)CC2)oc2ccc(F)cc12 | -44.8%
O=C(Nc1ccc(OC(F)F)c(Cl)c1)[C@@H]1CCCN1C(=O)c1cccs1 | -74.3%
COc1ccc(Cl)cc1NC(=O)CN1CCC(n2nnc3cc(C)ccc32)CC1 | -24.2%
CCn1nnnc1NCc1ccc(Cl)cc1 | 9.44%
CC(=O)c1ccc(NC(=O)CSc2ccc3nnc(-c4ccccn4)n3n2)cc1 | -64.7%
Clc1ccc(/C=N/Nc2nn[nH]n2)cc1 | 12.6%
CCn1cc(C(=O)N2CC(C)CC(C)C2)c(=O)c2cc(S(=O)(=O)N(C)C)ccc21 (stereo not shown) | -8.98%
COc1ccc(Nc2nnc(-c3ccc(O)cc3)c3ccccc23)cc1 | -64.8%
COc1ccc(C(=O)C2CCCN(Cc3c[nH]c4ccccc34)C2)c(OC)c1 (stereo not shown) | -70.8%
CCCCCNC(=O)C1c2ccccc2Oc2ccccc21 | 2.44%
CN(CC(=O)Nc1ccccc1C(F)(F)F)C(=O)C1CCN(C(=O)c2ccc(Cl)cc2)CC1 | -31.8%
Cc1cc(Cl)ccc1OCCCC(=O)NCc1ccncc1 | -44.4%
C=C1CCN([C@@H](CC(C)C)C(=O)O)S(=O)(=O)c2ccccc21 | 22.6%
CC(C)c1ccc(NC(=O)C(c2ccc3c(c2)OCO3)N2CCN(C(=O)c3ccco3)CC2)cc1 (stereo not shown) | -25%
O=C(Nc1scc(-c2ccccc2)c1C(=O)O)c1ccco1 | -0.991%
C=CCOc1ccccc1CN1CCC(n2nccc2NC(=O)C2CCOC2)CC1 (stereo not shown) | -21.5%
Brc1ccc(-c2cnc3n2CCCC3)cc1 | -34.2%
CCOC(=O)c1ccc(NC(=O)C2CCCN(S(=O)(=O)c3ccc(F)cc3)C2)cc1 (stereo not shown) | -15.1%
CCOc1ccc(NC(=O)CN(C)C(=O)c2ccc(C3SCCS3)cc2)cc1OCC | -0.427%
Cl.c1ccc(NNC2=NCCCCC2)cc1 | 8.92%
O=C(Nc1ccccc1)c1ccco1 | 15%
CCC1CCc2c(sc(NC(=O)C3c4ccccc4Oc4ccccc43)c2C(N)=O)C1 (stereo not shown) | 2.02%
C=CCn1c(=O)c2ccccc2n2c(SCC(=O)NC)nnc12 | -1.24%

From paper PMC4336329 (PLoS ONE, 2015)
